This passage reports Potency results from PubChem BioAssay (Tox21).

Inconclusive results are not listed. Activity calls are given as the source filed them. Unless noted, calls come from the whole dose curve.

A short description of experiment [1]: Nuclear factor erythroid 2-related factor 2/antioxidant responsive element (Nrf2/ARE) small molecule agonists: qHTS cell viability counter screen in human keratinocytes (AID 1919968; active = well fitted curve in the direction sought with a large enough effect in the repeat runs; an effect the other way counts as inactive or inconclusive; note: nearly all actives have a fitted effect of over 55% in size). A digest of the protocol:
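Cytotoxicity was multiplexed with the Nrf2/ARE luciferase assay in the same wells. Stably transfected HaCaT keratinocytes were treated with test compounds for 23 h at 37 C. Cell viability was then measured by CellTiter-Fluor fluorescence.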
(In general: In qHTS, concentration-response curves come from the screen itself.)

In experiment [2] the target is KiSS-1 receptor (Homo sapiens) (UniProt Q969F8). The experiment in a line: Human kisspeptin (KISS1R) small molecule agonists, calcium flux assay in KISS1R-HEK293 cells (AID 1920064; active = well fitted curve in the direction sought with a large enough effect in the repeat runs; an effect the other way counts as inactive or inconclusive). A digest of the protocol:
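Agonist activity is monitored as intracellular calcium rise in engineered HEK293 cells carrying human KISS1R. Cells are dye-loaded for 1 h at 37 C before compound addition, and fluorescence is recorded for 3 min.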
(In general: Calcium assays in cells follow changes in intracellular calcium, usually with a dye or a luminescent sensor.)

A short description of experiment [3]: G protein-coupled receptor (GPCR) small molecule agonists, calcium flux assay: HEK293 wild type cell line counter screen (AID 1920065). The method in brief:
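Seed cells, incubate 18 h (37 C, 5% CO2); add calcium dye, 1 h at 37 C; pin-transfer compounds, ATP control or DMSO; read fluorescence 480/540 nm each second for 3 min.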

Experiment [4] in a line: p53 small molecule agonists, cell-based qHTS assay with human liver microsomes (AID 1963577).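 Note: p53 response element beta-lactamase reporter cells with liver microsomes plus NADPH.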 A digest of the protocol: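 Metabolically competent format: test substances, human liver microsomes and NADPH (both 0.5 mg/mL final) incubated with p53RE-bla cells 16 h at 37 C. Beta-lactamase reporter signal then quantified by fluorescence.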
The nature of experiment [5]: p53 small molecule agonists, cell-based qHTS assay with rat liver microsomes (AID 1963578). A digest of the protocol:
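Each plate received p53RE-bla cells, then compound, then rat liver microsomes and NADPH (both 0.5 mg/mL final). Plates were held 16 h at 37 C, and beta-lactamase activity was detected with LiveBLAzer over 2 h.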

Experiment [6] is described as follows: p53 small molecule agonists, cell-based qHTS assay with rat liver microsomes: qHTS cell viability counter screen (AID 1963580). Note: nearly all actives have a fitted effect of over 45% in size. The method in brief: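 Counter screen for cytotoxicity under metabolic activation: rat liver microsomes and NADPH, 0.5 mg/mL final each, added with compounds to p53RE-bla HCT-116 cells; 16 h at 37 C, then ATP luminescence read.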
Experiment [7] can be described thus: p53 small molecule agonists, cell-based qHTS assay: qHTS cell viability counter screen (AID 1963581). Note: nearly all actives have a fitted effect of over 45% in size. A digest of the protocol:
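Viability was counter-screened in parallel with the p53 agonist reporter by measuring intracellular ATP luminescence in the same HCT-116 p53RE-bla wells after 16 h compound treatment at 37 C.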

A short description of experiment [8]: p53 small molecule agonists, cell-based qHTS assay (AID 1963582; active = well fitted activation curve with a large enough effect in the signal ratio in the repeat runs, not every such curve was filed as active; the % refers to the signal ratio). A digest of the protocol:
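Cells carrying a p53-responsive bla reporter are treated with test compounds for 16 h at 37 C; beta-lactamase activity is then detected with LiveBLAzer B/G FRET substrate after 2 h at room temperature.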

For experiment [9], the target named is 5-hydroxytryptamine receptor 2A (Homo sapiens) (UniProt P28223). The experiment in a line: 5-hydroxytryptamine receptor 2A (HTR2A) small molecule antagonists, cell-based qHTS assay (AID 1963586). Note: nearly all actives have a fitted effect of over 45% in size. Note: potency is the fitted concentration of half-maximal effect. The method in brief: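 CHO cells stably expressing human HTR2A were plated for 18 h at 37 C, then loaded with calcium dye for 1 h. Compounds were preincubated 5 min at room temperature before DOI (4 nM solution) was added. Kinetic fluorescence was read for 3 min.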

For experiment [10] the target is unchanged. The experiment is described as follows: 5-hydroxytryptamine receptor 2A (HTR2A) small molecule agonists, cell-based qHTS assay (AID 1963587). Note: nearly all actives have a fitted effect of over 30% in size. The method in brief:
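HTR2A-CHO cells, plated 18 h at 37 C/5% CO2, dye-loaded 1 h at 37 C; compounds in DMSO added by pin tool (agonist mode). Intracellular calcium flux read as kinetic fluorescence on FDSS over 2 min at 1 s intervals.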

Experiment [11] concerns the target Muscarinic acetylcholine receptor M1 (Homo sapiens) (UniProt P11229). The experiment is described as follows: Cholinergic receptor muscarinic 1 (CHRM1) small molecule antagonists, cell-based qHTS assay (AID 1963588). Note: nearly all actives have a fitted effect of over 40% in size. Note: potency is the fitted concentration of half-maximal effect. The method in brief: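 Compounds were tested at 15 concentrations in three independent runs. Dye-loaded CHRM1-CHO cells were exposed 5 min at room temperature before stimulation by acetylcholine added at 50nM. Intracellular calcium was read kinetically on FDSS for 3 min.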

Experiment [12] shares this target. The experiment is described as follows: Cholinergic receptor muscarinic 1 (CHRM1) small molecule agonists, cell-based qHTS assay (AID 1963589). Note: nearly all actives have a fitted effect of over 35% in size. The method in brief:
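Cells were plated and incubated 18 h at 37 C/5% CO2, loaded with calcium dye for 1 h at 37 C, then treated with compounds in DMSO. Fluorescence was recorded kinetically at 1 sec intervals.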

Experiment [13] is described as follows: cAMP Responsive Elements (CRE) small molecule agonists, cell-based qHTS assay (AID 1963590). The method in brief:
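Cells carrying a CRE-driven beta-lactamase reporter (HEK 293T) are seeded, incubated overnight (18 h), and treated with test compounds for 3 h at 37 C; reporter activity is then detected with a FRET substrate after 2 h at room temperature.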

Experiment [14] has as its target Beta-2 adrenergic receptor (Homo sapiens) (UniProt P07550). The experiment in a line: Adrenergic beta2 receptor (ADRB2) small molecule antagonists, cell-based qHTS assay (AID 1963592). Note: series mostly up to about 92 µM; nearly all actives have a fitted effect of over 50% in size. A digest of the protocol:
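Assay format: CHO-ADRB2 cells, 18-20hr seeding at 37C/5% CO2, then compound plus 1nM isoproterenol agonist mix for 0.5hr RT. Homogeneous time-resolved fluorescence cAMP detection after 1hr, expressed as 665/615 nm ratio.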

The target in experiment [15] is D(2) dopamine receptor (Homo sapiens) (UniProt P14416). The experiment in a line: Dopamine D2 receptor (DRD2) small molecule agonists, cell-based qHTS assay (AID 1963594). Note: nearly all actives have a fitted effect of over 35% in size. A digest of the protocol: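 HEK293 cells stably expressing DRD2 were cultured 24 h at 37 C, then given Ro20-1724 (0.1 mM final) and compounds for 10 min at room temperature. NKH477 (200nM) was then added for 30 min. cAMP was read by HTRF.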

Experiment [16] has the same target. The experiment is described as follows: Dopamine D2 receptor (DRD2) small molecule antagonists, cell-based qHTS assay (AID 1963595; active = well fitted inhibition curve with a large enough effect in the signal ratio in the repeat runs, with a control signal flat; the % refers to the signal ratio). The method in brief:
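HTRF cAMP read-out at 665 and 620 nm emission (340 nm excitation). Antagonist mode: compounds were tested against 12 nM quinpirole in DRD2-HEK293 cells, with 200 nM NKH477 raising cAMP and 0.1 mM Ro20-1724 blocking its breakdown.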

The nature of experiment [17]: p53 small molecule agonists, cell-based qHTS assay with human liver microsomes: qHTS cell viability counter screen (AID 1963579). Note: nearly all actives have a fitted effect of over 45% in size. The method in brief: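 Tox21 library compounds, delivered from DMSO stocks, were tested on p53RE-bla cells together with 0.5 mg/mL human liver microsomes and 0.5 mg/mL NADPH (final) over 16 h at 37 C; CellTiter-Glo luminescence served as the cytotoxicity measure.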

A short description of experiment [18]: cAMP Responsive Elements (CRE) small molecule antagonists, cell-based qHTS assay (AID 1963591; active = well fitted inhibition curve with a large enough effect in the signal ratio in the repeat runs, not every such curve was filed as active; the % refers to the signal ratio). The method in brief:
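Cells (CRE-bla HEK 293T, DMEM with 10% dialyzed FBS and 25 mM HEPES) are seeded and incubated 18 h. Compounds are added with NKH477 agonist at 0.25 uM final for 3 h, then FRET substrate for 2 h.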

Sequence of Muscarinic acetylcholine receptor M1 (Homo sapiens) (P11229 whole entry, looked up): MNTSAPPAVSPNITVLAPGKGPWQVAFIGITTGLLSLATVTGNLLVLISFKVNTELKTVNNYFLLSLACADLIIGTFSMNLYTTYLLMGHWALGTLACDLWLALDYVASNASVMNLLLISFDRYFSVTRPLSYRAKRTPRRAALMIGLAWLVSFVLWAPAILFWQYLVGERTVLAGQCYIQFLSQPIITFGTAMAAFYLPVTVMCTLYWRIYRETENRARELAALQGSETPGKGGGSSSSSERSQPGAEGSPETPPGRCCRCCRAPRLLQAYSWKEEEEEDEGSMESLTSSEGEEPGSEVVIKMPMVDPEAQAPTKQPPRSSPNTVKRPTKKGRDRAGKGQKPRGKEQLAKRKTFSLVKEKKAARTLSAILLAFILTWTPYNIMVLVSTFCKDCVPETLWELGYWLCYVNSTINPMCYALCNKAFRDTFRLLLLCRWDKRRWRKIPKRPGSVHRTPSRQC
Sequence of 5-hydroxytryptamine receptor 2A (Homo sapiens) (P28223 whole entry, looked up): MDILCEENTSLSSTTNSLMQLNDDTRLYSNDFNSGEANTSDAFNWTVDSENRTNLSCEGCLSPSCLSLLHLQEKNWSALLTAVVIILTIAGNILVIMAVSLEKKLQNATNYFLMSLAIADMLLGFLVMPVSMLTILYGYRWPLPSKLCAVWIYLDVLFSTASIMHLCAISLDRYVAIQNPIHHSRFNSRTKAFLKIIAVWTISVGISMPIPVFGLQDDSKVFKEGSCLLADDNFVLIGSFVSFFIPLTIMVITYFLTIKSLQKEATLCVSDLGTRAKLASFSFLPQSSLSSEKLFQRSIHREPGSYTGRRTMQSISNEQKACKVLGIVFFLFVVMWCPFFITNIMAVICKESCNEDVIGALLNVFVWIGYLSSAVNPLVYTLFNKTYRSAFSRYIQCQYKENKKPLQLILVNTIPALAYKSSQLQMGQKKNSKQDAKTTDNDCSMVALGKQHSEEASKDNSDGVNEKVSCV
Sequence of D(2) dopamine receptor (Homo sapiens) (P14416 whole entry, looked up): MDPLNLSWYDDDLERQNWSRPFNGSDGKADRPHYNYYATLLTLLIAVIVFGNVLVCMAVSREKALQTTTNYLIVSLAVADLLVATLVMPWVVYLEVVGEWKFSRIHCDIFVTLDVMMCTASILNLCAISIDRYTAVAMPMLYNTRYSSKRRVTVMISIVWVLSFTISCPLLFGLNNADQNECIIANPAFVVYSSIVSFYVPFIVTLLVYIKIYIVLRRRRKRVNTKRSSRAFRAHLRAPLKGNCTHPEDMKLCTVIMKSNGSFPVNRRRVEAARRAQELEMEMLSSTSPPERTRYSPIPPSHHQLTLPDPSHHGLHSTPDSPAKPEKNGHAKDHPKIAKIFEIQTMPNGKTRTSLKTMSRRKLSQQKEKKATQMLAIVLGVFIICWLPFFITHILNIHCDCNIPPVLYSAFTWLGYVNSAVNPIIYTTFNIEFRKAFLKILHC
Sequence of KiSS-1 receptor (Homo sapiens) (Q969F8 whole entry, looked up): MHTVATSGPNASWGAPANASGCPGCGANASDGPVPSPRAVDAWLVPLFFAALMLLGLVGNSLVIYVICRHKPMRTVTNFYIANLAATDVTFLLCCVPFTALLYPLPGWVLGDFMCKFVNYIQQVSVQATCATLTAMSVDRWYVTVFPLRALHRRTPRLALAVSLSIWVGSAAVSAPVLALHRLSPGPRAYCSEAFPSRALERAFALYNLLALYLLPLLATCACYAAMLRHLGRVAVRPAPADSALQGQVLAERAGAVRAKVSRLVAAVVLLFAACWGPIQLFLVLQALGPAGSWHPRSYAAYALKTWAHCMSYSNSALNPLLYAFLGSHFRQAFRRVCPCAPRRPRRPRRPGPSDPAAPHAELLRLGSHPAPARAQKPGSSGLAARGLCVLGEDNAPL
Sequence of Beta-2 adrenergic receptor (Homo sapiens) (P07550 whole entry, looked up): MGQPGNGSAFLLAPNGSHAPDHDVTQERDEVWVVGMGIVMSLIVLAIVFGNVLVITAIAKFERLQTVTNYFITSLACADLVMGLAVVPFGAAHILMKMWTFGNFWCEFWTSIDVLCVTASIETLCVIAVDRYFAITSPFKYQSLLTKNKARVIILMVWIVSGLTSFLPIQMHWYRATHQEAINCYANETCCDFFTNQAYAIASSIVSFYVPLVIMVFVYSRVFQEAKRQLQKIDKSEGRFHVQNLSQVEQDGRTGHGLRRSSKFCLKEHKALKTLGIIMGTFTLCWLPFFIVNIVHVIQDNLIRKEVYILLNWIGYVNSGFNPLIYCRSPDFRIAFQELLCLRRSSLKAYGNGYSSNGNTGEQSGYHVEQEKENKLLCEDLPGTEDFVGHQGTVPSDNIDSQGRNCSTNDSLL

For the molecule `COC(=O)CCCCCCCC(=O)OC`, the Potency result in experiment [1], in experiment [2], in experiment [3], in [4], in experiment [5] and in experiment [6] was “inactive” each time. Moreover, the Potency result in [7], in experiment [8], in [9], in experiment [10], in [11] and in [12] was “inactive” in each case. Moreover, the Potency result in experiment [13], in experiment [14], in experiment [15] and in experiment [16] was “inactive” in each case.
Turning to `C=CC(=O)NC(C)(C)C`, the Potency entry in experiment [1], in [2], in experiment [3], in experiment [17], in experiment [6] and in experiment [7] was “inactive” in each case. The Potency entry in [9], in experiment [10], in [11], in experiment [12], in experiment [13] and in [18] was “inactive” throughout. Moreover, the Potency result in [14], in experiment [15] and in [16] was “inactive” each time.
Regarding `C#CCN(C)CCCOc1ccc(Cl)cc1Cl`, the Potency entry in [1], in experiment [2], in experiment [3], in experiment [5], in [17] and in experiment [6] was “inactive” in each case. For the same molecule, the Potency entry in [7], in [8], in [12], in [13], in experiment [18] and in [14] was “inactive” each time. Further, in experiment [9], the Potency is 16.3 µM (active).
In the case of `COc1ccc(CCN(C)CCCN2CCc3cc(OC)c(OC)cc3CC2=O)cc1OC`, the Potency result in experiment [1], in [2], in experiment [3], in experiment [17], in [6] and in [7] was “inactive” in each case. For the same molecule, the Potency entry in [9], in experiment [10], in experiment [11], in experiment [12], in experiment [13] and in experiment [18] was “inactive” each time. For the same molecule, the Potency result in experiment [14], in experiment [15] and in [16] was “inactive” throughout.
On to `C=C(C)C(=O)OCCCCCCCCCC`, for which the Potency result in experiment [1], in experiment [2], in [3], in experiment [6], in experiment [9] and in experiment [10] was “inactive” in each case. The Potency result in experiment [12], in experiment [13], in [18] and in experiment [15] was “inactive” each time. In addition, in experiment [11], the Potency was 42.4 µM (active).
As to `CN(C)c1ccc(C=O)cc1`, the Potency entry in experiment [1], in experiment [2], in [3], in experiment [4], in [5] and in [17] was “inactive” in each case. In addition, the Potency result in experiment [6], in experiment [7], in experiment [10], in [11], in [12] and in [13] was “inactive” throughout. Besides, the Potency entry in [18], in experiment [14], in experiment [15] and in [16] was “inactive” in each case.
On to `CC(C)(C)OC(=O)c1ccc(O)cc1`, for which the Potency result in [1], in experiment [2], in experiment [3], in experiment [17], in experiment [6] and in experiment [7] was “inactive” throughout. For the same molecule, the Potency result in [9], in experiment [10], in [11], in [12], in experiment [13] and in experiment [14] was “inactive” in each case. For the same molecule, the Potency result in [15] and in [16] was “inactive” throughout.
Consider `CCCCNc1cc(C(=O)O)cc(S(N)(=O)=O)c1Oc1ccccc1`, for which the Potency entry in experiment [1], in [2], in experiment [3], in [4], in experiment [5] and in experiment [6] was “inactive” in each case. For the same molecule, the Potency entry in experiment [7], in experiment [8], in experiment [10], in [12], in [13] and in experiment [18] was “inactive” in each case. The Potency entry in experiment [14], in experiment [15] and in [16] was “inactive” in each case.
Regarding `CCCCCCCCCCOC(=O)c1ccccc1C(=O)OCCCCCCCC`, the Potency entry in [1], in experiment [2], in experiment [3], in experiment [4], in experiment [5] and in experiment [17] was “inactive” throughout. The Potency entry in experiment [6], in [7], in experiment [8], in [9], in [11] and in [12] was “inactive” each time. In addition, the Potency entry in experiment [13], in experiment [18], in experiment [14], in [15] and in experiment [16] was “inactive” throughout.
